Assay outcomes (PubChem BioAssay)
SARS PLP yeast – SARS-CoV PLP inhibition in yeast; S. cerevisiae expressing SARS-CoV PLpro, growth rescue; Potency, µM (highest dose often 32.9 µM), inactives show top-dose activity, positive = growth rescue, hits mostly activators; 330,000 tested, 0.19% active; AID 485353; calls by dose curve; note: 0% is about no effect; nearly all actives have a fitted effect of over 55% in size
AMA1-RON2 inh – AMA1-RON2 (P. falciparum) interaction inhibition; AlphaScreen AMA1-biotinylated RON2 peptide binding; AID 720542; 360,000 tested, 0.2% active; Potency, µM (doses to about 58.2 µM), for inactives: top-dose activity change, negative = inhibition, usual class: inhibitors;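 note: 0% = vehicle wells and -100% = peptide control; nearly all actives have a fitted effect of over 45% in size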
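AMA1 (3D7) with his tag at 25 nM final met compounds first, then biotinylated RON2 peptide at 25 nM; detection used donor plus acceptor beads, 10 µg/mL apiece, read by AlphaScreen after 30 min at room temperature.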
RE007 growth inh – less growth of the S. pombe RE007 Vpr strain. S. pombe RE007 Vpr strain, BacTiter-Glo ATP luminescence, 24 h. Potency, µM (top dose mostly 92.2 µM), for inactives: top-dose activity change, negative = less growth, most hits filed as inhibitors. 360,000 tested, 0.21% active. AID 651644; active = well fitted falling curve with a large enough effect; inconclusive = small, poorly fitted or top-dose-only effect; inactive = no such curve, though single readings can be large or run the other way; note: % is set by controls: 0 for no effect and ±100 for the full control effect; nearly all actives have a fitted effect of over 50% in size
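Fission yeast RE007 carrying one integrated HIV-1 vpr copy, seeded at OD 0.01 in PMG+AL medium with 23 nL pinned compound. Grown 24 h at 30 degrees; viability read by BacTiter-Glo luminescence after 5 min.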
LmPK inh – LmPK (Leishmania mexicana) enzyme inhibition | Potency, µM (highest dose often 57.5 µM), inactives show at the top dose activity change, negative = inhibition, actives largely listed as inhibitors | purified LmPK, Kinase-Glo ATP luminescence, 1 h | 290,000 tested, 0.37% active | Q27686; note: % is set by controls: 0 for no effect and ±100 for the full control effect
Target sequence (Q27686 whole entry, looked up): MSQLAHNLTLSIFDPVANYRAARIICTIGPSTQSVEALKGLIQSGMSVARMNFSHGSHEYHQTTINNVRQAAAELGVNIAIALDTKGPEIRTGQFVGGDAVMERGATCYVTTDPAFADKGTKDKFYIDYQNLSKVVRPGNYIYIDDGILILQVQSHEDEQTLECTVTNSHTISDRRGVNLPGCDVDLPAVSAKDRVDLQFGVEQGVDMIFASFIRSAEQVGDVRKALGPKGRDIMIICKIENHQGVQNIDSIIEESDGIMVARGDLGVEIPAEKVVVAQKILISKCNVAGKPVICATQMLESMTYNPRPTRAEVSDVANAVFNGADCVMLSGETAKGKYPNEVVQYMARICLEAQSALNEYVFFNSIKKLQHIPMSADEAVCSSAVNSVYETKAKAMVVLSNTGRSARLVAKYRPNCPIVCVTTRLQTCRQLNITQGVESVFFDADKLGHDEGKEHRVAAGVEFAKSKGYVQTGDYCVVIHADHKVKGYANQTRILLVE
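0.1 nM LmPK, 0.5 mM PEP, 0.1 mM ADP; 50 mM imidazole pH 7.2, 7 mM MgCl2, 50 mM KCl; 1 h RT. Kinase-Glo luminescence readout, normalized to no-enzyme (full inhibition) and uninhibited wells.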
Tb PYK inh – blocks Trypanosoma brucei pyruvate kinase | TbPYK enzyme, Kinase-Glo Plus ATP luminescence, 45 min | Potency, µM (series often up to 76.8 µM), for the others: top-dose activity, negative = inhibition, hits mostly inhibitors | 410,000 tested, 0.12% active | AID 624173; note: % is set by controls: 0 for no effect and ±100 for the full control effect; nearly all actives have a fitted effect of over 50% in size
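TbPYK + substrate in 50 mM TEA pH 7.2, 100 mM KCl, 10 mM MgCl2, 0.05% BSA, 0.01% Tween-20; cpd pinned; ADP 130 uM final; 45 min RT; Kinase-Glo Plus 10 min; luminescence endpoint.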
* marks the source's active call; other numbers are inactive results; u = inconclusive; x = no result given; [ ] = remark or other dose. In the library only some 0.81% were active in any assay of this set; here they are far more common. Unless noted, calls come from the whole dose curve; as a rule, active = well fitted curve in the direction sought with a large enough effect; inconclusive = small, poorly fitted or top-dose-only effect, or another doubt; inactive = no such curve, though single readings can be large; an effect the other way counts as inactive or inconclusive. Potency is the fitted concentration of half-maximal effect.

SMILES	SARS PLP yeast	AMA1-RON2 inh	RE007 growth inh	LmPK inh	Tb PYK inh
COc1ccc(OC)c(NC2=C(Cl)C(=O)N(Cc3ccccc3)C2=O)c1	-1%	13µM*	8%	2%	-3%
CCOc1ccc2nc(NC(=O)c3ccccn3)sc2c1	-1%	48%	14µM*	u	-11%
Cc1cc(C)cc(OCCCn2c(-c3ccc(Cl)cc3)nc3ccccc3c2=O)c1	x	x	x	x	-11%
Fc1ccc(Nc2nc(SCc3cccc(F)c3)nc3ccccc23)cc1	x	x	x	x	-2%
CCCCCc1cc(=O)oc2c(C(CCN3CCCC(C)C3)c3ccc(N(C)C)cc3)c(OC)cc(OC)c12 (configuration not stated)	-6%	14µM*	3%	-2%	-8%
O=C(Nc1cc2ccccc2oc1=O)c1ccccc1	-4%	2%	-4%	4.5µM*	-16%
CC1=NN(c2ccc(S(=O)(=O)O)cc2C)C(=O)C1	0%	8%	3%	0%	-1%
COc1ccc(-c2cn3nc(SCC(=O)Nc4cc(C)cc(C)c4)ccc3n2)cc1	x	x	x	x	3%
NC1=C(Br)C(=O)c2ccccc2C1=O	-6%	-18%	11µM*	-29%	-6%
Cc1ccc2c(n1)Oc1ccc(C(C)C(=O)OCC(=O)N(C)C)cc1C2 (configuration not stated)	x	x	x	x	-12%
O=c1c(=NNc2ccccc2Cl)c(=O)c2ccccc12	-2%	-18%	6%	16µM*	-12%
CCOC(=O)C1CCN(C2=C(NS(=O)(=O)c3ccc(Cl)cc3)C(=O)c3ccccc3C2=O)CC1	-3%	13µM*	-4%	-28%	-10%
O=c1[nH][nH]c2c(N=Cc3ccccc3O)ccc(F)c12	-1%	11µM*	6%	-23%	-18%
CC(/C=N/N1CCN(c2ccccc2)CC1)=C\c1ccco1	-7%	-24%	-23%	13µM*	u
O=[N+]([O-])c1ccccc1/C=C/C=N/N1CCCCC1	0%	10µM*	-25%	-9%	0%
COc1ccc(N2CCN(c3ncnc4scc(-c5ccc(C)cc5)c34)CC2)cc1	-33%	11%	9%	6%	1%
Cc1nc2ccccc2c(=O)[nH]1	-3%	25%	-7%	-5%	8%
CCCOCc1ccc(O)c2ncccc12	-17%	-60%	40µM*	2%	3%
CCOC(=O)C(C)On1c(-n2nc(C)cc2C)nc2ccccc2c1=O (configuration not stated)	0%	101%	0%	2%	1%
O=c1c(O)cccc2cc(O)c(O)c(O)c12	-1%	2.5µM*	u	-3%	-28%
CC1CC(C)(C)CC2(C1)NC(=O)N(CC(=O)N1CCN(Cc3ccc(C#N)cc3)CC1)C2=O (configuration not stated)	4%	5%	6%	x	-2%
O=C(Nc1ccc(NC(=O)c2ccco2)c(Cl)c1)c1ccc2c(c1)OCCO2	1%	2%	8%	2%	-10%
COc1cc2c(cc1OC)C(Cc1ccc(O)cc1)NCC2 (configuration not stated)	11%	19%	2%	-1%	-11%
CCCCCCCCCCCNC(=O)c1ccoc1C	-61%	17%	-16%	2%	0%
CC(C)(C)OC(=O)NCC12C=CC(O1)C1C(=O)N(Cc3ccccc3)C(=O)C12 (configuration not stated)	-95%	1%	45µM*	-3%	-2%
SMILES	SARS PLP yeast	AMA1-RON2 inh	RE007 growth inh	LmPK inh	Tb PYK inh
O=C1CC(N2CCN(c3ccccc3Cl)CC2)C(=O)N1c1cccc(F)c1 (configuration not stated)	-30%	-15%	35µM*	0%	2%
Cc1ccc(OCC(=O)OCC(=O)NC2CCS(=O)(=O)C2)cc1C (configuration not stated)	x	-2%	-2%	x	-1%
Cc1onc(-c2c(F)cccc2Cl)c1C(=O)N1CCCc2ccccc21	-8%	0%	-19%	5%	7.1µM*
N=C1/C(=C\c2coc3ccccc3c2=O)C(=O)N=C2SC(c3ccncc3)=NN12	-5%	1%	14µM*	-4%	-23%
CCOc1ccccc1NS(=O)(=O)c1ccc2oc(=O)c3ncn(C)c3c2c1	x	x	x	x	-8%
Cc1ccc(NC(=O)Cn2c(-c3cncs3)nc3ccccc32)cc1Br	x	x	x	x	4%
COc1ccc(-c2nc3ccccc3[nH]2)cc1	-29%	0%	u	13µM*	u
CN1CC[C@]23c4c5ccc(O)c4OC2C(O)CCC3[C@H]1C5 (some centres not stated)	x	x	x	x	0%[157 µM]
CC(=O)Oc1ccc(/C=C2/CCc3ccccc3C2=O)cc1	-5%	0%	u	14µM*	u
COc1ccc(CN2CCN(Cc3ccco3)CC2)cc1OC	u	18µM*	-26%	-3%	0%
COc1cccc(/C=N/NC(=O)c2ccoc2C)c1	-2%	10%	-11%	13µM*	-10%
O=C(Nc1ccc(Cl)cc1)c1cc(S(=O)(=O)NC2CCCCCC2)ccc1F	x	x	x	x	2%
Nc1nc(N)c2c(ccc3c2ccn3Cc2cccc([N+](=O)[O-])c2)n1	x	32µM*	5.6µM*	x	1%
Cc1ccc(-c2cc(C(=O)NN3CCOCC3)c3cc(Br)ccc3n2)o1	0%	9%	-7%	0%	-15%
CCOC(=O)/C(=N/Nc1ccc(OC)cc1)N1CCCc2ccccc21	-2%	22µM*	80%	1%	0%
CCOC(=O)/C(=N/Nc1ccccc1)N1CCCc2ccccc21	u	u	-9%	-8%	-5%
COc1ccc(OCC(=O)Nc2cccc3ncccc23)cc1	-8%	5%	-7%	1%	-3%
CC(=O)O[C@@]12CO[C@@H]1C[C@H](O)[C@@]1(C)C(=O)[C@H](O)C3=C(C)[C@@H](OC(=O)[C@H](O)[C@@H](NC(=O)OC(C)(C)C)c4ccccc4)C[C@@](O)([C@@H](OC(=O)c4ccccc4)[C@H]21)C3(C)C	x	x	x	x	0%
O=C(NCCOC(=O)c1ccccc1)c1ccccc1	-3%	-6%	6%	x	-10%
COC(=O)c1ccc(N)cc1O	-5%	3%	16%	-5%	-1%
COc1ccccc1N1CCN(C(=O)C(CCSC)NS(=O)(=O)c2ccc3c(c2)oc(=O)n3C)CC1 (configuration not stated)	x	x	x	x	-11%[15.4 µM]
COc1ccc(CCNC(=O)CCc2c(C)nc3nc(C)nn3c2C)cc1OC	x	x	x	x	3%
Cc1ccc(-c2nc3ccccc3[nH]2)s1	-28%	10%	20µM*	16µM*	u
NC(=O)NS(=O)(=O)c1ccc(N)cc1	x	x	x	x	6%
CCCN1C(=O)/C(=C2/C=Cc3ccccc3N2CC)SC1=S	-13%	3.2µM*	-12%	-17%	-11%
SMILES	SARS PLP yeast	AMA1-RON2 inh	RE007 growth inh	LmPK inh	Tb PYK inh
CC1(C(=O)O)CCC2(C)CCC3(C)C(=CC(=O)C4C5(C)CCC(O)C(C)(C)C5CCC43C)C2C1 (configuration not stated)	x	x	x	x	-10%
CCC(C)n1c(-c2cccc(S(=O)(=O)N3CCOCC3)c2)n[nH]c1=S (configuration not stated)	0%	79%	-3%	x	7.1µM*
O=C1c2ccccc2C(Nc2ccc3c(c2)OCO3)N1Cc1ccc2c(c1)OCO2 (configuration not stated)	-27%	-21%	0%	-9%	u
N[C@H]1CN(c2c(F)cc3c(=O)c(C(=O)O)cn(C4C[C@@H]4F)c3c2Cl)CC12CC2 (some centres not stated)	x	x	x	x	-4%
COc1cccc(/C=N/Nc2nn3cnnc3c3ccccc23)c1	9%	37%	-1%	25µM*	-9%
COc1ccc(N2C(=O)CC(N3CCC(O)(c4cccc(C(F)(F)F)c4)CC3)C2=O)cc1 (configuration not stated)	-49%	5%	32µM*	1%	4%
